Assay results taken from PubChem BioAssay AID693 (University of Pittsburgh Molecular Library Screening Center, 2007).
Out of some 97,000 compounds screened, about 130 (0.13%) were called active. What follows is part of a selection rich in actives, with near analogues and random picks from the rest. Unmarked numbers belong to inactive results. Rule as the data show it: active = inhibition above about 34% (passing the limit was not always enough); inactive = the rest.

What follows are compounds tested against Serine/threonine-protein kinase PLK1 (Homo sapiens) (UniProt P53350) (assay: blockers of phosphopeptide binding to Plk1 PBD – biochemical, fluorescence polarization, primary screen (AID 693)). Conditions: active compounds read high,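 tested at about 20 µM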.
Chain of Serine/threonine-protein kinase PLK1 (Homo sapiens) (P53350 whole entry, looked up): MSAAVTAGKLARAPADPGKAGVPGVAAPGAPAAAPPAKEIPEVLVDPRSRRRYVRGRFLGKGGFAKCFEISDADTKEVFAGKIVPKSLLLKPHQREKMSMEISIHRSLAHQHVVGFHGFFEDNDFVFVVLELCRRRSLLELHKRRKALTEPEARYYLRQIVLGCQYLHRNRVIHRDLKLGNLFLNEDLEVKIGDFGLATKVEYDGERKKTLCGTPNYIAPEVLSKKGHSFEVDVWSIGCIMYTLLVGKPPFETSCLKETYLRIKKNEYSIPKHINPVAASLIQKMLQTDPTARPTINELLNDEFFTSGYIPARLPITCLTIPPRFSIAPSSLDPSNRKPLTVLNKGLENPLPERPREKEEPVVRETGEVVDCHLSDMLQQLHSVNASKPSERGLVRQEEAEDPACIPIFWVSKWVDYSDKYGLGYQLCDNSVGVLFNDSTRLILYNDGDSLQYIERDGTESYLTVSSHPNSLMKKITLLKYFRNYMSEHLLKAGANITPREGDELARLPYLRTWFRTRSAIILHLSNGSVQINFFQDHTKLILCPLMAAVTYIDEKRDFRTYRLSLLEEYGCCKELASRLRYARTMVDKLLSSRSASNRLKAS

SMILES | inhibition
Cc1cc(NC(=O)/C=C/C(=O)N(c2ccccc2C)C(C(=O)NC2CCCC2)c2ccc(F)cc2)no1 (centres undefined) | -15.6%
CC1CCCN(C(C(=O)Nc2ccc(C(C)C)cc2)c2ccc3c(c2)OCO3)C1 (centres undefined) | -23.5%
CCC(=O)c1c[nH]c(C(=O)NCC2CCCO2)c1 (centres undefined) | 8.77%
COc1ccc(C2=NOC3(CC(=O)N(c4ccc(C)cc4)C3=O)C2)cc1 (centres undefined) | 13.3%
CCNc1nc(NC(C)C)nc(OCCOC(=O)c2ccccc2)n1 | -7.64%
COCCCn1c(SCc2cccc(OC)c2)nc2cc(OC)c(OC)cc2c1=N | -12.2%
Cc1[nH]c(=O)c(C(=O)/C=C/c2ccccc2)c2c1CCCC2 | -8.98%
COC(=O)c1nc2ccccc2s1 | -0.85%
O=C(N/N=C/c1ccsc1)c1cc(O)cc(O)c1 | -12.8%
COc1ccc(CCNC(=S)NC(=O)/C=C/c2ccc(C)cc2)cc1OC | -11.8%
O=C(c1ccc(Cl)cc1)c1cnc(Nc2ccccc2)s1 | -14.3%
Nc1ccccc1SCc1cc([N+](=O)[O-])cc2c1OCOC2 | 17.1%
N#C/C(=C(\O)CCl)c1nnc2n1CCCCC2 | -0.62%
CO/N=C(/CS(=O)(=O)c1ccc(Br)cc1)c1ccc(OC)cc1 | 2.77%
Cc1nnc(NC(=O)Cn2c(=O)sc3ccccc32)s1 | 12.9%
CCOC(=O)c1sc2nc(SC)nc(-c3ccccc3)c2c1N | -9.12%
CCCCCN1CC(O)=C(c2ccccc2)C1=N | -1.22%
COc1ccccc1C(=O)Nc1ccc(NC(=O)c2ccco2)c(C)c1 | -21.6%
Cn1c(=O)n(C)c2cc(/C=N/NC(=O)c3cccc(Br)c3)ccc21 | -16.4%
Cn1c(Cc2cccc3ccccc23)nnc1SCC(=O)N1CCN(c2cccc(Cl)c2)CC1 | 23.1%
COCCCNCC(=O)Nc1sc(C)c(C)c1C(=O)OC | -27.8%
COc1ccc(CN(CC(=O)NC2CCCC2)C(=O)CCC(=O)Nc2cc(C)on2)cc1 | 4.15%
COCCOC(=O)c1sc(=S)n(CCOC)c1N | -9.37%
COC(=O)c1ccc(Cc2ccccc2)o1 | -14.5%

SMILES | inhibition
O=C(Cc1ccc(S(=O)(=O)N2CCCC2)s1)NC1CCCCCC1 | -9.65%
CC(=O)c1ccc2c(ccc3ccccc32)c1 | -3.5%
O=C(NC1CCCCC1)c1cc([N+](=O)[O-])ccc1N1CCOCC1 | 22%
COc1ccc(NC(=O)Cn2c(=O)n(Cc3ccco3)c(=O)c3ccccc32)cc1 | 10.4%
O=C(CNS(=O)(=O)c1ccc(Br)s1)N1CCN(C(=O)c2ccco2)CC1 | -13%
COc1ccc(C(C)=O)cc1CN1C(=O)NC2(CCCCC2C)C1=O (centres undefined) | 3.66%
Cc1cc(C)c(S(=O)(=O)c2ccccc2)c(OC(=O)c2c(F)cccc2Cl)n1 | -3.99%
COc1ccc(C(=O)Nc2nc(-c3ccc(OC)cc3)c(-c3ccc([N+](=O)[O-])cc3)s2)cc1 | -2.13%
O=S(=O)(NCC1OCCc2ccccc21)c1ccccc1 (centres undefined) | -4.11%
COc1cc(C(=S)N2CCOCC2)cc(OC)c1OC(=O)c1cc([N+](=O)[O-])cc([N+](=O)[O-])c1 | -2.97%
Cc1ccc(OC(=O)c2ccccc2C(=O)OCC(F)(F)C(F)F)cc1 | -16.7%
Cc1nc2cc(NC(=O)NCc3ccccc3)ccc2o1 | -8.52%
CC(=O)Nc1ccc(OCC(O)CN2CCN(c3ccccc3Cl)CC2)cc1 (centres undefined) | -14%
Cc1ccc(C2NC(=S)NC3=C2N2CCC3CC2)cc1 (centres undefined) | 3.93%
CCc1ccc2nc3sc(C(=O)Nc4nnc(CC)s4)c(N)c3cc2c1 | -67.7%
O=C1/C(=C\Nc2ccccc2)CCN1c1ncccn1 | 13.5%
Oc1ccc2ccc3cccc[n+]3c2c1 | 61.2% (active)
COc1ccc(S(=O)(=O)NCc2ccc(C(=O)N(C)Cc3ccco3)cc2)cc1 | -4.97%
COc1ccc(OC)c(-n2nnnc2SCC(=O)Nc2cc(C)ccc2OC)c1 | -6.45%
COC(=O)c1ccc(OCC(=O)NC(C)(C)C)cc1 | 5.58%
CC(=O)c1sc(NC(=O)c2cccc3ccccc23)nc1C | -23.4%
O=c1c2ccccc2nnn1CSc1nnnn1-c1ccccc1 | -3.85%
Cc1c(NC(=O)CCCOc2ccccc2)cccc1[N+](=O)[O-] | 6.93%
COc1ccc(C)cc1NC(=O)CCC(=O)Nc1nnc(C(F)(F)F)s1 | 19%

SMILES | inhibition
CCC(C)c1ccc(O)c(/C=N/O)c1 (centres undefined) | 8.06%
O=C(O)C1CC=CCC1C(=O)Nc1ccccc1C(=O)N1CCN(c2ccccc2)CC1 (centres undefined) | 2.13%
CC(C)(C)NC(=O)Cn1cnc([N+](=O)[O-])n1 | -13.3%
C/C(=N\NC(=O)c1ccccc1C)c1ccc(N2CCOCC2)cc1 | -3.42%
CCCCOc1ccc(N(CC(=O)NCC2CCCO2)C(=O)CCC(=O)Nc2cc(C)ccn2)cc1 (centres undefined) | -5.72%
CC1(C)CC(=O)C=C(NCc2ccncc2)C1 | 41.4% (active)
Cc1nc(-c2ccccc2)sc1-c1nc(-c2ccccc2)ncc1S(=O)(=O)c1ccccc1 | -7.34%
CCC(c1nnnn1C(C)(C)C)N(Cc1cc2cccc(C)c2n2nnnc12)C1CCCC1 (centres undefined) | -13.2%
CC(C)Oc1ccc(CCc2n[nH]c(=S)n2Cc2ccccc2)cc1 | -2.84%
CCOC(=O)C1CSC(CC(=O)Nc2ccc(OCC)cc2)C(=O)N1 (centres undefined) | 13.9%
CC(=NCc1ccco1)c1c(C(F)(F)F)[nH]n(-c2nc3ccccc3s2)c1=O | 9.65%
CCCCCCC(=O)Nc1nc(C)c(-c2csc(Nc3cccc(OC)c3)n2)s1 | -14.7%
O=C(NCCOc1ccccc1)c1ccccc1 | -20.9%
COC(=O)c1ccc(C(=O)OC)c(NC(=S)N2CCCCC2)c1 | -20.3%
COc1ccccc1-c1nc(C#N)c(N2CCC(C(N)=O)CC2)o1 | 33.2%
CCCC(O)(c1ccc(OC)cc1)C(CN(C)C)c1ccccc1 (centres undefined) | 3.1%
CN1CC(c2ccccc2)C2(COc3ccccc3C2=O)C12C(=O)Nc1ccccc12 (centres undefined) | 5%
COc1cc(/C=C2/C(=O)ON=C2C)ccc1OCc1ccccc1F | -10.3%
O=C(Nc1ccccc1)OCc1cn(-c2ccc(Cl)cc2)nn1 | 6.75%
C/C(=N\NC(=O)c1ccc(C)cc1)C1C(=O)c2ccccc2C1=O | -15.6%
COc1ccc(-c2nnc(SCC(=O)c3ccc4c(c3)OCCO4)o2)cc1 | -3.12%
Cc1cc2nnc(SCC(=O)N3CCN(c4ccccc4)CC3)n2c(N)n1 | -15.4%
COc1ccc(-c2nn(-c3ccccc3)cc2C(=O)Nc2nccs2)cc1OC | 3.37%
N#CC1=C(N)N(c2ccc(F)cc2)C(=O)C1 | 5.37%

SMILES | inhibition
O=C(COC(=O)c1ccccc1SCC(=O)NC1CCCCC1)NC1CCCCC1 | 45.4%
CCC(C)(C)c1ccc(Oc2ccc(NC(=O)COC(=O)C3=COCCO3)cc2)cc1 | 1.77%
CCC(=O)NC(Nc1nc2ccc(C)cc2s1)(C(=O)OC)C(F)(F)F (centres undefined) | -11.3%
Cc1nn(C)cc1C(=O)NNC(=S)Nc1ccc(Cl)cc1 | -11.1%
O=C(CCn1c(SCC(=O)c2ccccc2)nc2ccccc2c1=O)NCc1ccc(F)cc1 | 4.81%
CC(C)OC(=O)CN1C(=O)C(=O)c2ccccc21 | -13.6%
O=C(CSCc1ccc(Cl)cc1)N1CCN(Cc2ccc3c(c2)OCO3)CC1 | -16.3%
COc1ccc(N2CCN(C(=O)CNC(=O)c3ccc(C(C)(C)C)cc3)CC2)cc1 | -1.88%
N#Cc1nc(-c2ccc(OCc3ccccc3)cc2)oc1NCCCN1CCOCC1 | -11.4%
CCOC(=O)N1CCN(C(=O)COc2ccc(Cl)cc2C)CC1 | -13.2%
O=C(CSCc1ccccc1Cl)NNC(=O)c1ccccc1 | -5.03%
CCCC(C)C(=O)Nc1ccc(NC(C)=O)cc1 (centres undefined) | -14.8%
COc1ccc(CCN(C(=O)COc2ccccc2)c2nc(-c3ccccc3)cs2)cc1OC | -9.73%
CC(=O)c1ccc(Cc2ncc(C(F)(F)F)cc2Cl)s1 | 25.2%
Cc1nn(C)cc1/C=C1\CCC/C(=C\c2cn(C)nc2C)C1=O | -18.6%
Cc1ccc(NC(=O)COc2ccc(-n3ccnc3)cc2)cc1Cl | 2%
CCOC(=O)C1(S(=O)(=O)c2ccc(Cl)cc2)CCN(Cc2ccccc2)CC1 | -3.07%
CC(=O)NC1(c2cccc(F)c2)CCN(CC(=O)NC(C)C)CC1 | 15.8%
O=[N+]([O-])c1ccc(NCCCN2CCOCC2)c(Cl)c1 | -38.6%
O=c1c([N+](=O)[O-])cc(C(F)(F)F)cn1Cc1cccc(Cl)c1 | 2.97%
Cc1cccc(COc2ccccc2/C=N/Nc2ccc([N+](=O)[O-])cc2)c1 | 0.38%
C=C(Cl)COC(=O)C1C2C=CC(C2)C1C(=O)O (centres undefined) | 3.3%
